According to PubChem BioAssay:
Measured potencies and affinities stand elsewhere. Calls of active or inactive are those of the source. Cut-off not given; nearly all actives show IC50 up to about 0.98 µM.

Target: Calcium-dependent protein kinase 1 (Plasmodium falciparum (isolate 3D7)) (UniProt P62344)
Experiment: PfCDPK1 kinase inhibitors, biochemical, TCAMS library (AID 1159585);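 further: inhibitors leave more ATP so luminescence rises with inhibition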
Details: recombinant PfCDPK1, Kinase-Glo ATP depletion luminescence

Sequence of Calcium-dependent protein kinase 1 (Plasmodium falciparum (isolate 3D7)) (P62344 whole entry, looked up): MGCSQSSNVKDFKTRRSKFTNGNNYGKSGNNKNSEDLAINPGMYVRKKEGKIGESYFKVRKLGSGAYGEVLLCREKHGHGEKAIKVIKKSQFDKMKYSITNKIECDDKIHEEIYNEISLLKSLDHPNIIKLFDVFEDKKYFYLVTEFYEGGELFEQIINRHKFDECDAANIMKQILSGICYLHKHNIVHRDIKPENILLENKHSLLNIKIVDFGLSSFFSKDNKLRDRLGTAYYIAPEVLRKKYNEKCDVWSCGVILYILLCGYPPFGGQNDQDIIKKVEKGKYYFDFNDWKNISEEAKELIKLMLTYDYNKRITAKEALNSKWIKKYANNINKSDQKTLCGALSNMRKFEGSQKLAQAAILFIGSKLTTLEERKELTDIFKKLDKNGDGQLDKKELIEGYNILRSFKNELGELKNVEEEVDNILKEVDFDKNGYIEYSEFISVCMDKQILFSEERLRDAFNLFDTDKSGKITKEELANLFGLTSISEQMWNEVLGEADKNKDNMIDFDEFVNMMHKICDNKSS

outcome, inactive:
COC(=O)c1ccc(CCCNCC(O)c2cccc(C(F)(F)F)c2)cc1 (stereo not given), O=C(Nc1cc(C(F)(F)F)cc(C(F)(F)F)c1)Nc1cc(C(F)(F)F)cc(C(F)(F)F)c1, COc1ccc2ncc(F)c(CCN3CCC(NCc4cc(Br)c5c(c4)OCCO5)CC3)c2n1, O=C(Nc1ccc(F)cc1)c1nc2ccccc2nc1Cl, CCOC(=O)c1ccc(NC(=O)Nc2cccc(-c3cccc(-c4nc5ccccc5[nH]4)c3)c2)cc1, CCCCCCCCN1CCN(CCCCCCNc2c3ccccc3nc3ccccc23)CC1, CCC(C(=O)Nc1ccccc1)n1nc(-c2ccc(C)c(S(=O)(=O)N3CCCCC3)c2)ccc1=O (stereo not given), CC(C)(C)c1ccc(CNC(=O)c2ccc(CNC3CCC(N)CC3)s2)cc1 (stereo not given), COc1ccc2nccc(N3CCC(CCNCc4cc5c(cn4)OCCO5)CC3)c2c1, O=C(NC1CCC(N2CCC(c3nc4ccccc4s3)CC2)CC1)c1cc2ccccc2[nH]1 (stereo not given), COc1cc(NC(=O)c2cccs2)c(OC)cc1NC(=O)Nc1cccc(Cl)c1, CNC(=O)c1cc(S(=O)(=O)Nc2ccc(OC)cc2)cs1, CN(C)CCOc1ccc(N2CCN(CCCCNC(=O)c3ccc(NC(=O)c4ccc(Cl)cc4)cc3)CC2)cc1, C[C@@H]1CN(C(c2cccc(O)c2)c2cccc(C(=O)N(C)c3cccc(F)c3)c2)[C@@H](C)CN1C(c1cccc(O)c1)c1cccc(C(=O)N(C)c2cccc(F)c2)c1 (stereo not given in full), COc1ccc2nc(C)cc(NN=Cc3cccc(Cl)c3)c2c1
